The whole screen tested about 5,500 compounds, of which about 2,000 (36%) were called active. Another 18% or so got no clear call; they are omitted. Cut-off read from the data, not from the text of the source: active = normalized growth mostly below about 0.91 (no sharp cut-off); inconclusive = no clear call, values can overlap the other calls; inactive = mostly above about 0.92. The list shows a part of the results.
Assay: chemical genetic growth profiling, strain panel (AID 1159580);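 note: tested at 20 µM; growth read once vehicle control cultures reached saturation at 30 °C; 1 = growth at the plate median or of vehicle wells; lower values mean less growth of the strain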
Conditions: growth OD

Measured: normalized growth

CN(C)C1C(=O)C(C(N)=O)=C(O)C2(O)C(=O)C3=C(O)c4c(O)ccc(Cl)c4C(C)(O)C3CC12 (stereo unspecified)
inactive: S. cerevisiae deletion strains, locus YAL013W, strain DEP1, hits give low values 1 | S. cerevisiae deletion strains, locus YBR021W, strain FUR4, hits give low values 0.979 | S. cerevisiae deletion strains, locus YBR229C, strain ROT2, hits give low values 0.991 | S. cerevisiae deletion strains, locus YCL029C, strain bik1, hits give low values 0.975 | S. cerevisiae deletion strains, locus YDL035C, strain GPR1, hits give low values 1.01 | S. cerevisiae deletion strains, locus YDL074C, strain BRE1, hits give low values 1.06 | S. cerevisiae deletion strains, locus YDL101C, strain DUN1, hits give low values 0.995 | S. cerevisiae deletion strains, locus YDL134C, strain PPH21, hits give low values 0.992 | S. cerevisiae deletion strains, locus YDL185W, strain tfp1, hits give low values 0.993 | S. cerevisiae deletion strains, locus YDL192W, strain arf1, hits give low values 0.99 | S. cerevisiae deletion strains, locus YDR101C, strain arx1, hits give low values 0.997 | S. cerevisiae deletion strains, locus YDR150W, strain NUM1, hits give low values 0.992 | S. cerevisiae deletion strains, locus YDR162C, strain NBP2, hits give low values 1.01 | S. cerevisiae deletion strains, locus YDR318W, strain mcm21, hits give low values 0.99 | S. cerevisiae deletion strains, locus YDR388W, hits give low values 0.991 | S. cerevisiae deletion strains, locus YDR502C, strain sam2, hits give low values 0.993 | S. cerevisiae deletion strains, locus YEL061C, strain CIN8, hits give low values 0.999 | S. cerevisiae deletion strains, locus YER110C, hits give low values 0.984 | S. cerevisiae deletion strains, locus YER155C, strain BEM2, hits give low values 0.997 | S. cerevisiae deletion strains, locus YER167W, strain BCK2, hits give low values 0.988 | S. cerevisiae deletion strains, locus YGL078C, strain dbp3, hits give low values 0.99 | S. cerevisiae deletion strains, locus YGL086W, strain mad1, hits give low values 0.982 | S. cerevisiae deletion strains, locus YGL248W, strain PDE1, hits give low values 0.985 | S. cerevisiae deletion strains, locus YGR078C, strain PAC10, hits give low values 1.02 | S. cerevisiae deletion strains, locus YGR135W, strain pre9, hits give low values 1.01 | S. cerevisiae deletion strains, locus YGR229C, strain SMI1, hits give low values 1.04 | S. cerevisiae deletion strains, locus YGR252W, strain gcn5, hits give low values 0.948 | S. cerevisiae deletion strains, locus YHR030C, strain SLT2, hits give low values 0.99 | S. cerevisiae deletion strains, locus YHR079C, strain IRE1 (second series), hits give low values 0.979 | S. cerevisiae deletion strains, locus YHR094C, strain hxt1, hits give low values 0.991 | S. cerevisiae deletion strains, locus YHR129C, strain ARP1, hits give low values 0.994 | S. cerevisiae deletion strains, locus YHR200W, strain rpn10, hits give low values 0.98 | S. cerevisiae deletion strains, locus YIL066C, strain RNR3, hits give low values 0.993 | S. cerevisiae deletion strains, locus YIL073C, strain SPO22, hits give low values 0.96 | S. cerevisiae deletion strains, locus YIL125W, strain kgd1, hits give low values 1 | S. cerevisiae deletion strains, locus YIR030C, strain dcg1, hits give low values 0.986 | S. cerevisiae deletion strains, locus YJL095W, strain BCK1, hits give low values 1.03 | S. cerevisiae deletion strains, locus YJL134W, strain LCB3, hits give low values 0.991 | S. cerevisiae deletion strains, locus YJL168C, strain set2, hits give low values 0.991 | S. cerevisiae deletion strains, locus YJL187C, strain SWE1 (second series), hits give low values 0.996 | S. cerevisiae deletion strains, locus YJR043C, strain POL32, hits give low values 0.984 | S. cerevisiae deletion strains, locus YJR075W, strain HOC1, hits give low values 1.01 | S. cerevisiae deletion strains, locus YKL009W, strain mrt4, hits give low values 0.964 | S. cerevisiae deletion strains, locus YKL068W, hits give low values 0.996 | S. cerevisiae deletion strains, locus YKL085W, strain MDH1 (second series), hits give low values 0.984 | S. cerevisiae deletion strains, locus YKL085W, strain MDH1, hits give low values 0.984 | S. cerevisiae deletion strains, locus YKL190W, strain CNB1, hits give low values 1 | S. cerevisiae deletion strains, locus YKR001C, strain vps1, hits give low values 0.985 | S. cerevisiae deletion strains, locus YLR039C, strain RIC1, hits give low values 0.964 | S. cerevisiae deletion strains, locus YLR058C, strain SHM2, hits give low values 0.991 | S. cerevisiae deletion strains, locus YLR102C, strain apc9, hits give low values 0.985 | S. cerevisiae deletion strains, locus YLR262C, strain YPT6, hits give low values 0.985 | S. cerevisiae deletion strains, locus YLR268W, strain sec22, hits give low values 0.999 | S. cerevisiae deletion strains, locus YLR330W, strain CHS5, hits give low values 0.991 | S. cerevisiae deletion strains, locus YLR342W, strain FKS1 (second series), hits give low values 0.932 | S. cerevisiae deletion strains, locus YLR371W, strain rom2, hits give low values 0.979 | S. cerevisiae deletion strains, locus YLR418C, strain cdc73, hits give low values 1.02 | S. cerevisiae deletion strains, locus YML016C, strain PPZ1, hits give low values 0.986 | S. cerevisiae deletion strains, locus YML032C, strain rad52, hits give low values 0.98 | S. cerevisiae deletion strains, locus YML124C, strain tub3, hits give low values 0.989 | S. cerevisiae deletion strains, locus YMR078C, strain ctf18, hits give low values 0.983 | S. cerevisiae deletion strains, locus YMR223W, strain ubp8, hits give low values 0.97 | S. cerevisiae deletion strains, locus YMR263W, strain SAP30, hits give low values 1.02 | S. cerevisiae deletion strains, locus YMR307W, strain GAS1, hits give low values 0.937 | S. cerevisiae deletion strains, locus YNL067W, strain RPL9B, hits give low values 1.03 | S. cerevisiae deletion strains, locus YNL128W, strain TEP1, hits give low values 1.02 | S. cerevisiae deletion strains, locus YNL153C, strain GIM3, hits give low values 1.01 | S. cerevisiae deletion strains, locus YNL233W, strain BNI4, hits give low values 0.999 | S. cerevisiae deletion strains, locus YNL250W, strain rad50, hits give low values 1 | S. cerevisiae deletion strains, locus YNL271C, strain bni1, hits give low values 0.998 | S. cerevisiae deletion strains, locus YNL298W, strain CLA4, hits give low values 0.994 | S. cerevisiae deletion strains, locus YNL307C, strain MCK1, hits give low values 0.976 | S. cerevisiae deletion strains, locus YNL322C, strain KRE1, hits give low values 1 | S. cerevisiae deletion strains, locus YNR052C, strain pop2, hits give low values 0.974 | S. cerevisiae deletion strains, locus YOL006C, strain TOP1, hits give low values 1.09 | S. cerevisiae deletion strains, locus YOL012C, strain htz1 0.811 | S. cerevisiae deletion strains, locus YOL147C, strain pex11, hits give low values 0.992 | S. cerevisiae deletion strains, locus YOR061W, strain CKA2, hits give low values 0.997 | S. cerevisiae deletion strains, locus YOR069W, strain VPS5, hits give low values 0.993 | S. cerevisiae deletion strains, locus YOR136W, strain idh2, hits give low values 0.992 | S. cerevisiae deletion strains, locus YOR144C, strain elg1, hits give low values 0.985 | S. cerevisiae deletion strains, locus YOR184W, strain ser1, hits give low values 0.973 | S. cerevisiae deletion strains, locus YOR316C, strain cot1, hits give low values 0.971 | S. cerevisiae deletion strains, locus YPL055C, strain LGE1, hits give low values 1.04 | S. cerevisiae deletion strains, locus YPL241C, strain CIN2, hits give low values 0.997 | S. cerevisiae deletion strains, locus YPR119W, strain clb2, hits give low values 0.998 | S. cerevisiae deletion strains, locus YPR141C, strain kar3, hits give low values 1 | S. cerevisiae deletion strains, locus YPR163C, strain tif3, hits give low values 0.991 | S. cerevisiae deletion strains, locus YPR167C, strain met16, hits give low values 0.992 | S. cerevisiae deletion strains, strain wtn01, hits give low values 0.988 | S. cerevisiae strains, strain wild type, hits give low values 1

Source: PubChem BioAssay AID1159580 (chemical genetic matrix, 2015)
